miR-122 inh – activators of miR-122 sensor in Huh7 cells; Huh7 psiCHECK-miR122 Renilla luciferase sensor, 48 h; activation, % at 12.5 µM; 0.14% of 340,000 active; AID 623901;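 active = mean activation of 30% or more, with every replicate also reaching 30%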;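 also: higher luciferase signal means stronger suppression of miR-122 activity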
A number is an active result; n = inactive. The full list was thinned out, with hits kept by preference.

SMILES | miR-122 inh
C[C@@H]1CN([C@@H](C)CO)S(=O)(=O)c2ccc(-c3cccc(C#N)c3)cc2O[C@H]1CN(C)C(=O)Nc1ccccc1F | n
C[C@@H]1CN([C@@H](C)CO)C(=O)c2cc(C#Cc3ccccn3)cnc2O[C@@H]1CN(C)C(=O)CCN1CCCCC1 | n
COc1ccc(NC(=O)/C(Cl)=C(/Cl)S(=O)(=O)Cc2ccccc2)cn1 | 32
C[C@H](CO)N1C[C@H](C)[C@H](CN(C)S(=O)(=O)c2cccc(F)c2)Oc2ncc(-c3ccc(F)cc3)cc2C1=O | n
CCC(=O)N(C)C[C@H]1Oc2cc(-c3cccnc3)ccc2S(=O)(=O)N([C@@H](C)CO)C[C@@H]1C | n
O=C(Nc1nc2ccc(S(=O)(=O)N3CCCC3)cc2s1)C1CCCCC1 | n
CCC(=O)Nc1ccc2c(c1)OC[C@H](C)N(C(=O)CN1CCOCC1)C[C@@H](C)[C@@H](OC)CN(C)C2=O | n
COc1ccc2[nH]c(=O)c(COC(=O)c3ccco3)cc2c1 | 30.8
Cc1ccc(C2CN=NC23CCc2ccccc2C3=O)cc1 (stereo not given) | 51
C[C@H]1CN([C@@H](C)CO)C(=O)c2cc(-c3ccc(F)cc3)cnc2O[C@@H]1CN(C)Cc1ccccn1 | n
CCCNC(=O)N(C)C[C@H]1Oc2cc(Br)ccc2S(=O)(=O)N([C@H](C)CO)C[C@@H]1C | n
CCO/C=C1\N=C(c2ccc(F)cc2)OC1=O | 60.0
C=CCNC(=O)c1ccccc1NC(=O)c1ccc(Cl)c(S(=O)(=O)Nc2cc(C)ccc2C)c1 | n
C[C@@H]1CN([C@@H](C)CO)S(=O)(=O)c2ccc(C3=CCCCC3)cc2O[C@@H]1CN(C)C(=O)CC1CC1 | n
CCCNC(=O)Nc1ccc2c(c1)OC[C@H](C)NC[C@@H](C)[C@H](OC)CN(C)C2=O | n
C[C@@H]1CN([C@H](C)CO)S(=O)(=O)c2ccc(-c3ccc(C#N)cc3)cc2O[C@@H]1CN(C)C(=O)C1CC1 | n
C[C@@H]1CN([C@@H](C)CO)C(=O)c2cc(C#CCC3CCCC3)cnc2O[C@@H]1CN(C)Cc1ccccn1 | n
C[C@H](CO)N1C[C@H](C)[C@@H](CN(C)C(=O)Nc2ccccc2)Oc2cc(C#Cc3ccccc3)ccc2S1(=O)=O | n
COc1cc(-c2nnc3sc(C4CCCCC4)nn23)cc(OC)c1OC | 32.1
CO[C@@H]1CN(C)C(=O)c2cc(NC(C)=O)ccc2OC[C@@H](C)N(C(=O)c2ccccc2)C[C@H]1C | n
C[C@H](CO)N1C[C@H](C)[C@H](CN(C)C(=O)CC2CC2)Oc2cc(C3=CCCCC3)ccc2S1(=O)=O | n
COCC(=O)N1[C@@H](CO)[C@@H]2c3ccccc3N(C(=O)c3cccnc3)C[C@@H]21 | 42
C[C@H]1CN([C@@H](C)CO)S(=O)(=O)c2ccc(C#CC(C)(C)O)cc2O[C@H]1CN(C)C(=O)C1CCC1 | n
Cc1ccc(C2CN(C)C3(C(=O)Nc4ccccc43)C23COc2ccccc2C3=O)cc1 (stereo not given) | n
Cc1ccc(-c2nc(C(Cl)Cl)c3ccccc3n2)cc1 | 61
SMILES | miR-122 inh
CC(C)CC#Cc1cnc2c(c1)C(=O)N([C@H](C)CO)C[C@@H](C)[C@H](CN(C)C(=O)Cc1ccccc1)O2 | n
Cc1cc(OCC(O)CN2CCOCC2)cc(C)c1Cl (stereo not given) | n
COc1ccccc1S(=O)(=O)N(C)C[C@H]1Oc2cc(/C=C/c3ccccc3)ccc2S(=O)(=O)N([C@@H](C)CO)C[C@@H]1C | n
CCCN(C)C[C@H]1Oc2cc(Br)ccc2S(=O)(=O)N([C@H](C)CO)C[C@H]1C | n
C[C@@H]1CN([C@@H](C)CO)S(=O)(=O)c2ccc(C#CC3CC3)cc2O[C@@H]1CN(C)C(=O)C1CC1 | n
C[C@@H]1CN([C@@H](C)CO)S(=O)(=O)c2ccc(C#C[C@@H](C)O)cc2O[C@@H]1CN(C)C | n
O=C(Nc1ncc(Cc2cccc(C(F)(F)F)c2)s1)c1ccc(-c2cccc([N+](=O)[O-])c2)o1 | 32
CCCNC(=O)N1C[C@@H](C)[C@@H](OC)CN(C)C(=O)c2cc(NS(=O)(=O)CC)ccc2OC[C@H]1C | n
COc1cccc(NC(=O)N(C)C[C@@H]2Oc3ncc(C#Cc4cccnc4)cc3C(=O)N([C@@H](C)CO)C[C@@H]2C)c1 | n
CC(=O)N(C)C[C@@H]1[C@@H](c2ccc(-c3cccnc3)cc2)[C@H](CO)N1C(=O)C1CC1 | n
C[C@H](CO)N1C[C@H](C)[C@H](CN(C)C(=O)C2CCC2)Oc2ncc(C#CC3CCCC3)cc2C1=O | n
CCC(=O)N(C)C[C@@H]1Oc2cc(-c3cccnc3)ccc2S(=O)(=O)N([C@@H](C)CO)C[C@H]1C | n
CCCNC(=O)N(C)C[C@H]1Oc2cc(-c3ccccc3)ccc2S(=O)(=O)N([C@@H](C)CO)C[C@@H]1C | n
C[C@@H]1CN([C@@H](C)CO)S(=O)(=O)c2ccc(C#CCC3CCCC3)cc2O[C@@H]1CN(C)C(=O)CN(C)C | n
COCC#Cc1ccc2c(c1)O[C@@H](CN(C)C(C)=O)[C@@H](C)CN([C@@H](C)CO)S2(=O)=O | n
COCC#Cc1ccc2c(c1)O[C@@H](CN(C)C(=O)COC)[C@H](C)CN([C@@H](C)CO)S2(=O)=O | n
C[C@@H]1CN([C@H](C)CO)S(=O)(=O)c2ccc(Br)cc2O[C@H]1CN(C)C(=O)c1ccc2c(c1)OCO2 | n
COc1cccc(-c2cnc3c(c2)C(=O)N([C@@H](C)CO)C[C@@H](C)[C@@H](CN(C)CC2CCOCC2)O3)c1 | n
COc1cccc(C#Cc2ccc3c(c2)O[C@H](CN(C)C(=O)CN2CCOCC2)[C@H](C)CN([C@@H](C)CO)S3(=O)=O)c1 | n
COCC#Cc1ccc2c(c1)O[C@H](CN(C)C(=O)C1CCCCC1)[C@H](C)CN([C@@H](C)CO)S2(=O)=O | n
CNC[C@@H]1Oc2cc(C#Cc3cccc(F)c3)ccc2S(=O)(=O)N([C@H](C)CO)C[C@H]1C | n
C[C@@H]1CN([C@@H](C)CO)S(=O)(=O)c2ccc(C#Cc3ccccn3)cc2O[C@H]1CN(C)Cc1ccc(F)cc1 | n
Nc1cccc2nc3ccccc3cc12 | 51
C[C@H]1CN([C@@H](C)CO)C(=O)c2cc(-c3ccc(F)cc3)cnc2O[C@H]1CN(C)Cc1ccc(C(=O)O)cc1 | n
O=[N+]([O-])c1ccc(O)c(/C=N/Nc2ccc(Cl)nn2)c1 | 45.8
CO[C@@H]1CN(C)C(=O)c2cc(NC(C)=O)ccc2OC[C@@H](C)N(C(=O)c2ccccc2)C[C@@H]1C | n
CC(C)C#Cc1ccc2c(c1)O[C@@H](CN(C)Cc1ccccn1)[C@H](C)CN([C@@H](C)CO)S2(=O)=O | n
Cc1ccc(S(=O)(=O)N(C)C[C@@H]2Oc3ccc(NC(=O)Nc4ccc(C(F)(F)F)cc4)cc3CC(=O)N([C@H](C)CO)C[C@@H]2C)cc1 | n
C[C@H](CO)N1C[C@H](C)[C@H](CN(C)C(=O)c2ccccn2)Oc2ncc(-c3ccc(F)cc3)cc2C1=O | n
CCCC#Cc1ccc2c(c1)O[C@@H](CN(C)C(=O)c1cccnc1)[C@H](C)CN([C@@H](C)CO)S2(=O)=O | n

Source: PubChem BioAssay
